Compound activity from PubChem.
The list is a sample of the results.
CYP2C19 inhib – inhibitors of human CYP2C19. P33261. hit rate 21% among 96,000. CYP2C19 Supersomes, luciferin-H EGE luminescence, 30 min. AID 778. inhibition, % at 5 µM;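 active = CYP2C19 inhibition above a set limit at 5 µM in the primary screen, cut at about 50% in these data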;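 note: plate controls were negative control wells for no effect and 2.5 mM tranylcypromine positive control for full effect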
PostGolgi ctrl – growth of the yeast control strain, post-Golgi counter-screen; efflux-deficient yeast background strain, growth absorbance A615, 16 h; inhibition, % at 10 µM; hit rate 5% among 98,000; AID 738
PostGolgi yeast – growth inhibition of a yeast mutant, post-Golgi transport screen; post-Golgi transport phenotypic cell assay; inhibition, % at 10 µM; hit rate 0.9% among 98,000; AID 739;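 note: yeast cells grown in 1536-well plates; yeast grown about 18 h at 30C before absorbance read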
CYP2C19 activ – increases human CYP2C19 enzyme activity; P33261; recombinant CYP2C19, luciferin-H EGE luminescence; hits give high values; 0 = fully inhibited enzyme, 1 = untreated enzyme; activation factor at 5 µM; 96,000 tested, under 10 active; AID 1025;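 active = activation factor of at least 2 at 5 µM in the primary screen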;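 note: 0 = wells with 2.5 mM tranylcypromine and 1 = vehicle-only wells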
CYP2C9 activ – activators of human CYP2C9 | activation factor at 5 µM | recombinant CYP2C9, luciferin-H conversion, luminescence; hits give high values; factor 1 = untreated enzyme, 0 = blocked | P11712 | AID 1024 | hit rate 1.4% among 96,000;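 active = activation factor of 2 or more for CYP2C9 at a 5 µM dose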;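 note: 0 = sulfaphenazole-blocked wells and 1 = vehicle-only wells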
Target sequence (P11712 whole entry, looked up): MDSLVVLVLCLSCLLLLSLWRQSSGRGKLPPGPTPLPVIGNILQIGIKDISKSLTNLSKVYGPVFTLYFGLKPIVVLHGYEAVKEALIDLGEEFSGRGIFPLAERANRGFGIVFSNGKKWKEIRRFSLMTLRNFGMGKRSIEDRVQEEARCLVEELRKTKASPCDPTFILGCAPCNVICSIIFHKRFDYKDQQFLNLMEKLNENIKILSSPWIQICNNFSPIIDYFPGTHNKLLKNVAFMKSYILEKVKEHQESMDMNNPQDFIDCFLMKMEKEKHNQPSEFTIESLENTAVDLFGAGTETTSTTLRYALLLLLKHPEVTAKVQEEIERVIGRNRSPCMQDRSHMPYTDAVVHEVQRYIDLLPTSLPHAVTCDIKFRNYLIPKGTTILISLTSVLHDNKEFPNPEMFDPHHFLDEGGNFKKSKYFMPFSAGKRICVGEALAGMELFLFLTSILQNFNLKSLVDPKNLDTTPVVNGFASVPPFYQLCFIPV
CYP2C9 inh – blocks human cytochrome P450 2C9; hit rate 20% among 96,000; inhibition, % at 5 µM; CYP2C9 Supersomes, luciferin-H conversion, luminescence; P11712;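 active = blocking of liver enzyme CYP2C9 beyond about 50% at 5 µM, limit read from the data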
* marks the source's active call; other numbers are inactive results; · = no result given; ! = a repeat was not active. Cut-off read from the data, not from the text of the source, unless noted: active = inhibition above about 30%; inactive = the rest.

SMILES	CYP2C19 inhib	PostGolgi ctrl	PostGolgi yeast	CYP2C19 activ	CYP2C9 activ	CYP2C9 inh
CC1(C)C(c2ccccc2)=NC(c2ccc(F)cc2)N1O (stereo unspecified)	38.6	10.6	-0.5	0.6	1	-3.9
Cc1ccc(C(=O)CSc2nnc(-c3cccs3)n2C)o1	50.6*	16.6	-1.3	0.5	0.9	11.2
CC1Cc2ccccc2N1c1ncnc2c1nnn2Cc1ccccc1 (stereo unspecified)	46.8	41.7*	10.4	0.5	0.4	64.7*
N#Cc1c(N)nc(SCc2ccncc2)c(C#N)c1-c1cccs1	57.6*	48.6*	-1.9	0.4	0.2	83.5*
O=C(NCC(c1ccco1)N1CCCC1)c1ccccc1F (stereo unspecified)	9.6	5.0	13.1	0.9	0.8	17.4
Cc1cc(C)n(-c2ccc(Cl)c(C(=O)OCC(=O)N3CCCCC3C)n2)n1 (stereo unspecified)	34.7	·	·	0.7	0.6	42.6
Cc1ccc(CCNS(=O)(=O)c2cnc[nH]2)cc1	73.3*	4.9	1.0	0.3	0	98.0*
CC(=O)N1CCc2cc(NC(=O)c3ccc(C)cc3)ccc21	-6.6	14.1	-6.0	1.1	1.1	-14.6
COc1ccc(Sc2cc(C(F)(F)F)nc(-c3ccccn3)n2)cc1	40.0	21.3	-0.3	0.6	0.3	65.7*
O=C(O/N=C1\CCCc2ccccc21)c1ccc(F)cc1	-10.7	11.4	4.8	1.1	1.1	-14.1
CC(C)C1CC(=O)NC(SCC(=O)Nc2ccc(Br)cc2)=C1C#N (stereo unspecified)	26.8	-0.9	-9.3	0.7	0.8	20.2
COc1ccc(-c2nnc3sc(-c4cccs4)nn23)cc1OC	24.8	16.5	14.6	0.8	0.8	22.6
COc1ccc2c(C=Nc3c(C)n(C)n(-c4ccccc4)c3=O)c(O)n(Cc3ccco3)c(=O)c2c1	59.7*!	62.8*!	-0.6	0.4	0.3	72.2*!
O=C(CSc1nc2c(c(=O)n1-c1ccc(Br)cc1)SCC2)NCc1ccco1	34.6	3.1	3.2	0.7	0.6	35.4
CC(C)(C)NC(=O)CN(C(=O)CS(=O)CC(=O)Nc1ccc(F)cc1)c1ccc(F)c(Cl)c1 (stereo unspecified)	35.8	-1.6	-1.8	0.6	0.1	88.6*
NC(=O)c1ccc(C(F)(F)F)n(Cc2cccc(Cl)c2)c1=O	55.6*	60.7*	5.3	0.4	0.7	25.1
Cc1cc(N2CCOCC2)n2nc(C)c(-c3ccccc3)c2n1	0.1	16.8	-7.6	1	1	2.4
Cc1cc(C)c(S(=O)(=O)c2c(C)cccc2C)c(OCC(C)C)n1	83.8*	12.6	3.1	0.2	0.1	91.0*
Cc1ccc(-c2cc(C(=O)N/N=C/c3c(C)nn(C)c3C)c3ccccc3n2)c(C)c1	93.7*	-5.6	-6.3	0.1	0	95.7*
Cc1cc(NC(=O)CSC2=NCCS2)no1	34.6	30.5*	-5.4	0.7	0.9	11.5
COc1ccc(-c2c3c(=O)n(C)c(=O)n(C)c3cn2C2CCCCC2)cc1	70.5*	41.1*	-18.1	0.3	0.2	77.0*
O=C(O)c1cc(S(=O)(=O)N2CCOCC2)ccc1N1CCOCC1	-5.2	9.8	18.9	1.1	1.2	-20.9
O=C(Nc1ccc(N2C(=O)C3C4C=CC(C4)C3C2=O)cc1)Nc1nncs1 (stereo unspecified)	-12.4	·	·	1.1	1.3	-31.7
O=C(O)CCCNS(=O)(=O)c1ccc2ccccc2c1	9.6	23.9	2.9	0.9	1.3	-33.9
[2H]c1c([2H])c([2H])c(-c2nc(N3CCCCCC3)sc2C(=O)c2ccccc2)c([2H])c1[2H]	18.8	19.1	-6.5	0.8	0.9	14.1
SMILES	CYP2C19 inhib	PostGolgi ctrl	PostGolgi yeast	CYP2C19 activ	CYP2C9 activ	CYP2C9 inh
Cc1c(C(=O)N2CCC(C)CC2)oc2ccc(S(=O)(=O)N3CCC4(CC3)OCCO4)cc12	26.3	3.5	-7.8	0.7	0.7	33.2
CSc1nnc(-c2sc3cc(C(F)(F)F)cnc3c2-c2ccccn2)n1C	-10.3	22.0	-4.2	1.1	0.7	34.5
Brc1ccc(-c2noc(CCc3ccccc3)n2)o1	47.4	3.3	-8.0	0.5	0.9	10.2
O=C(NCc1cccs1)C1CCN(S(=O)(=O)N2CCCC2)CC1	-2.8	5.0	-1.8	1	1.1	-7.1
Cc1[nH]c2c(C)cccc2c(=O)c1Br	-3.2	2.6	7.7	1	1.2	-20.3
COC(=O)c1cccc(S(=O)(=O)N(Cc2ccco2)Cc2cc3ccc(OC)cc3[nH]c2=O)c1	19.4	6.5	15.3	0.8	0.5	51.5*
CC(=O)Nc1cc(NC(=O)CCCC(=O)O)ccc1Cl	-18.5	-1.3	2.8	1.2	1.2	-19.0
CC1=CC(C)(C)N2C(=O)C3(C(C#N)=C(N)OC4=C3C(=O)CC(C)(C)C4)c3cc(C)cc1c32 (stereo unspecified)	16.2	-9.4	-4.1	0.8	0.7	31.1
